Measurements reported in ChEMBL document CHEMBL3988442, “University of Dundee, Small-Polar-MMV Screening Library” (2021).
For part of these data: Entries with a potency or affinity are not part of this list.

Experiments:
Design in all cases: scale not given: direction of the effect not stated beside the values
[1] = molecular target: Protein translocase subunit SecA (Escherichia coli (strain K12)) (UniProt P10408); assay: Assay to Identify E. coli SecA ATPase Inhibitors; type: functional; details: 30 µM
[2] = molecular target: T1, Ubiquitin-activating enzyme e1, putative (Leishmania donovani (strain BPK282A1)) (UniProt E9BSI1); assay: Leishmania donovani Ubiquitin Activating Enzyme (LdE1); type: functional; details: 30 µM
T1 sequence (whole entry): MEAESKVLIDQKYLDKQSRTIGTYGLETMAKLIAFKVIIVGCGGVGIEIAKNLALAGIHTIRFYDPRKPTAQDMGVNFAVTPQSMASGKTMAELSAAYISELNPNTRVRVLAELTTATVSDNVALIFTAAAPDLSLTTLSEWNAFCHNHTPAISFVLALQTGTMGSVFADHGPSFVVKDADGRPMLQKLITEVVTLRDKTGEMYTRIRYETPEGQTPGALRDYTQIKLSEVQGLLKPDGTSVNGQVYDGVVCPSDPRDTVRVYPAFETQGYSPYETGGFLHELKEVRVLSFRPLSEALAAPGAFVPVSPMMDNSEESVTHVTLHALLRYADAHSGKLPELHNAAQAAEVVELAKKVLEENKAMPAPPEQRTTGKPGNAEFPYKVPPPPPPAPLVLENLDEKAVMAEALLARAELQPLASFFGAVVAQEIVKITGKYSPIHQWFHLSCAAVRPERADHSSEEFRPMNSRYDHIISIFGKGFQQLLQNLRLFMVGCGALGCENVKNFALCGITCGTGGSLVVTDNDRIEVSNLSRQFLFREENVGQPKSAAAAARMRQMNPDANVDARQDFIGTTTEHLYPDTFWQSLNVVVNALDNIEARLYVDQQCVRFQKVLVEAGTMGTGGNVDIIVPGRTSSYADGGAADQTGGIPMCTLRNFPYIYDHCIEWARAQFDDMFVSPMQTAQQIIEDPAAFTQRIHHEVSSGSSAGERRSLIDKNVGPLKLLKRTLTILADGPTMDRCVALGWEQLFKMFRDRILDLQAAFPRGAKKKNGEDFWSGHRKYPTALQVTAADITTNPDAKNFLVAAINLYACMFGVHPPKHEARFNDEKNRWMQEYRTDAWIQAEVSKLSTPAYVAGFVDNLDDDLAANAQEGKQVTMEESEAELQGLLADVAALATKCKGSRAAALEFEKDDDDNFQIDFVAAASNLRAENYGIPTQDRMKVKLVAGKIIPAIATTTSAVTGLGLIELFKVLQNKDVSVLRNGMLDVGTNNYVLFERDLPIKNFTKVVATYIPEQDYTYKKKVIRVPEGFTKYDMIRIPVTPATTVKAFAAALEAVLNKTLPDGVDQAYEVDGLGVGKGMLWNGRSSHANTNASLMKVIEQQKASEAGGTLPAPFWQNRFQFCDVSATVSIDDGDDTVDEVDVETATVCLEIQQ

[3] = molecular target: AMP-activated protein kinase, AMPK (Homo sapiens) (UniProt P54646+O43741+P54619+Q9UGJ0+Q9Y478+Q13131+Q9UGI9); assay: AMP-dependent Kinase enzyme assay. An in vitro enzyme assay that detects ADP turnover that is directly proportional to AMPK activity. This uses naive AMPK that is activated during the assay with MK-8722; type: functional; details: 30 µM
[4] = molecular target: Sialic acid-binding Ig-like lectin 9 (Homo sapiens) (UniProt Q9Y336); assay: Hs-Siglec9 ALPHAscreen SOP 20170721; details: 10 µM
[5] = tested on: Trypanosoma cruzi; assay: Trypanosoma cruzi phosphomannomutase and mannose-1-phosphate guanylyltransferase assay; type: functional; details: 10 µM
[6] = molecular target: T2, Arginase-2, mitochondrial (Homo sapiens) (UniProt P78540); assay: in vitro enzyme assay to detect the production of urea directly proportional to the activity of Arginase II; type: functional; details: 33.3 µM; note: in the data most compounds retested in dose-response had high values
T2 sequence (whole entry): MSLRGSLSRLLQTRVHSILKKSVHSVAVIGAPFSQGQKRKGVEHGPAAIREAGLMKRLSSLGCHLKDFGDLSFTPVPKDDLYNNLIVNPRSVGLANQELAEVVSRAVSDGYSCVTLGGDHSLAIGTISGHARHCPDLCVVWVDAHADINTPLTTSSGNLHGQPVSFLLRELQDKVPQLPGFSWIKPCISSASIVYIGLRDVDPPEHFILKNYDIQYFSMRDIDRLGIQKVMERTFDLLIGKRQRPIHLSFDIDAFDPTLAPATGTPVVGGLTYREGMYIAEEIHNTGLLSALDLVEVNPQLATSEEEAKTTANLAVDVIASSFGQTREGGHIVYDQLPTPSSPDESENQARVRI

[7] = molecular target: T3, Proteasome subunit beta (Trypanosoma cruzi) (UniProt O96673); assay: Trypanosoma cruzi proteasome chymotrypsin-like activity (TcProtChymo) assay.; note: in the data most compounds retested in dose-response had high values; type: functional; details: 9.37 µM
T3 sequence (whole entry): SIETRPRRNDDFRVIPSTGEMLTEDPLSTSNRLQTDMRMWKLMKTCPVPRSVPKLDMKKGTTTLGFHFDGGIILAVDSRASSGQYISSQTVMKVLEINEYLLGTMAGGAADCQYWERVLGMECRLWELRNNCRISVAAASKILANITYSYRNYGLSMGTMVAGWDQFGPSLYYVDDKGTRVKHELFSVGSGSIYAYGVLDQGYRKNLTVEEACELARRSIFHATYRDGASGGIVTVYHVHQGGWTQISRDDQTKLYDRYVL

[8] = species: Homo sapiens; assay: To identify inhibition of the IFN signalling (Jak-Stat) pathway via expression of an eGFP reporter gene under the control of an IFN-stimulated response element (ISRE) containing MxA promoter.; type: functional; details: 30 µM
[9] = molecular target: T4, Tyrosyl-tRNA synthetase, putative (Trypanosoma cruzi (strain CL Brener)) (UniProt Q4DSP6); assay: Trypanosoma cruzi tyrosyl tRNA synthetase (TcYRS) _High Tyrosine SOP; type: functional; details: 30 µM; note: in the data most compounds retested in dose-response had high values
T4 sequence (whole entry): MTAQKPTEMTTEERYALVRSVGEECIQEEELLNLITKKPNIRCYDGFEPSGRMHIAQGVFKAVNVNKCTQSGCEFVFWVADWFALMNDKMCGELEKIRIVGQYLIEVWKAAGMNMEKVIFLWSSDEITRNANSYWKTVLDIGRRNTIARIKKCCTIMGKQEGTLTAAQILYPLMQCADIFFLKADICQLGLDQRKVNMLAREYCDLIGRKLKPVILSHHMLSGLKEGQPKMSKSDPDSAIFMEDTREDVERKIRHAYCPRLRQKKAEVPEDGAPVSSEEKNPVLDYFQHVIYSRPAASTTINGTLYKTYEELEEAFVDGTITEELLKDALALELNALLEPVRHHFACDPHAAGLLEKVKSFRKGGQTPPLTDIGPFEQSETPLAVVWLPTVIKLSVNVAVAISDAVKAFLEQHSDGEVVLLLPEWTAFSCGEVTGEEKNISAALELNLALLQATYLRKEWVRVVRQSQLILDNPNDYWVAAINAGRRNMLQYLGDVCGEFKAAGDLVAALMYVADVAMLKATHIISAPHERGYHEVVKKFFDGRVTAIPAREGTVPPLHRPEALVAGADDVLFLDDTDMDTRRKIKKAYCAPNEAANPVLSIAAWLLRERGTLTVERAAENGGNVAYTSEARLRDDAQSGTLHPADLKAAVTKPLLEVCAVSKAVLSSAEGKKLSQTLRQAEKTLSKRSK

[10] = molecular target: T4, Tyrosyl-tRNA synthetase, putative (Trypanosoma cruzi (strain CL Brener)); assay: Trypanosoma cruzi tyrosyl tRNA synthetase (TcYRS) SOP; type: functional; details: 30 µM
[11] = molecular target: Chromo domain-containing protein 1 (Saccharomyces cerevisiae (strain ATCC 204508 / S288c) (Baker's yeast)) (UniProt P32657); assay: ScCHD-1 Enzyme Inhibition Assay; type: functional; details: 30 µM; note: in the data most compounds retested in dose-response had high values
Chain of Chromo domain-containing protein 1 (Saccharomyces cerevisiae (strain ATCC 204508 / S288c) (Baker's yeast)) (P32657 whole entry, the tested form may be a part): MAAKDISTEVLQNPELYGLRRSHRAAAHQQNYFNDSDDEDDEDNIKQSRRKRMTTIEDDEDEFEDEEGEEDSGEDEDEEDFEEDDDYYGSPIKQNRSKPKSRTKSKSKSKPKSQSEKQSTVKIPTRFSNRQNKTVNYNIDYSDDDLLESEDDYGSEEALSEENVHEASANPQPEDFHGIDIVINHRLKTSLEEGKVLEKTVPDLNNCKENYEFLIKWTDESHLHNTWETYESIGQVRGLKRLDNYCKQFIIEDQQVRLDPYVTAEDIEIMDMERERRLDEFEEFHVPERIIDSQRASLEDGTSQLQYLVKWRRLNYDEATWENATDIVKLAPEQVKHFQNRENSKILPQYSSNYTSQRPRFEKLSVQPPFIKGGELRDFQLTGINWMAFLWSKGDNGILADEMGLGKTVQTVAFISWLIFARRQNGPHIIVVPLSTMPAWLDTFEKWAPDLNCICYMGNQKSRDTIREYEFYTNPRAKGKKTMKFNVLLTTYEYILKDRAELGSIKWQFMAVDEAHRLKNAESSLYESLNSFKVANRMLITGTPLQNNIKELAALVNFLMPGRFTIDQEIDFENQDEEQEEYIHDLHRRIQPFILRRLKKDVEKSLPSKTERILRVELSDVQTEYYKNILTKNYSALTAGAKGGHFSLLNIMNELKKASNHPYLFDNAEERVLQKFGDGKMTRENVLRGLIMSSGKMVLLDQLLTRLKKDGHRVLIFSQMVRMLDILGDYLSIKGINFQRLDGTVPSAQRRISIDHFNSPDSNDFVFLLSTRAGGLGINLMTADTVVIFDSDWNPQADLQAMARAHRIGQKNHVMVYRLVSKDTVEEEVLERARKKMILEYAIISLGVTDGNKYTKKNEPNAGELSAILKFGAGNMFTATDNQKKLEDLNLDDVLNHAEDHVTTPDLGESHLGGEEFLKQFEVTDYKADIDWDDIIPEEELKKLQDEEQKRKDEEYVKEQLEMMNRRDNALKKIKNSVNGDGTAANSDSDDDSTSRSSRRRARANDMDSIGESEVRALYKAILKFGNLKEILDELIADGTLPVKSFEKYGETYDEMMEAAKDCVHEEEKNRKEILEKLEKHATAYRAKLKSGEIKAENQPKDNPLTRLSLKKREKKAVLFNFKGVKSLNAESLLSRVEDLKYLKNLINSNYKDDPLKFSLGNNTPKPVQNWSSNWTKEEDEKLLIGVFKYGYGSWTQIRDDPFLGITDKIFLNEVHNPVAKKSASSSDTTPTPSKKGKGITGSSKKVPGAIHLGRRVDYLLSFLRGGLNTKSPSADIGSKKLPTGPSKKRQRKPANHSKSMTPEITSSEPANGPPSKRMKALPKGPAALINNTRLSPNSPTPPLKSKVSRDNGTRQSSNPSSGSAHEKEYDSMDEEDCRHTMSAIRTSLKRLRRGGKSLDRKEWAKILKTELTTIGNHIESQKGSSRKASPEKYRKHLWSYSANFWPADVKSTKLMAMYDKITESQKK

Chain of Sialic acid-binding Ig-like lectin 9 (Homo sapiens) (Q9Y336 whole entry): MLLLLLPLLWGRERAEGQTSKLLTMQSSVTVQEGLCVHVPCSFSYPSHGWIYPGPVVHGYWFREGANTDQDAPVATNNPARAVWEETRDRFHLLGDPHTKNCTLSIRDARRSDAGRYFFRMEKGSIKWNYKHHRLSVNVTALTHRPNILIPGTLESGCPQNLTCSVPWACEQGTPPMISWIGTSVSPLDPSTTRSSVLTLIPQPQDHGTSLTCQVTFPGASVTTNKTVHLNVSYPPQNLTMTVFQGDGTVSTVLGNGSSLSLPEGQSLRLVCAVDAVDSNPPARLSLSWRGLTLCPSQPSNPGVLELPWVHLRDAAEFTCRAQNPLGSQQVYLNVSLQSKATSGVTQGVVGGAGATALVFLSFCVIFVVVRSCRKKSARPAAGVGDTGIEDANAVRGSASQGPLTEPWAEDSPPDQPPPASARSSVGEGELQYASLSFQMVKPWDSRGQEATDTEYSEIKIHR
Chain of Protein translocase subunit SecA (Escherichia coli (strain K12)) (P10408 whole entry): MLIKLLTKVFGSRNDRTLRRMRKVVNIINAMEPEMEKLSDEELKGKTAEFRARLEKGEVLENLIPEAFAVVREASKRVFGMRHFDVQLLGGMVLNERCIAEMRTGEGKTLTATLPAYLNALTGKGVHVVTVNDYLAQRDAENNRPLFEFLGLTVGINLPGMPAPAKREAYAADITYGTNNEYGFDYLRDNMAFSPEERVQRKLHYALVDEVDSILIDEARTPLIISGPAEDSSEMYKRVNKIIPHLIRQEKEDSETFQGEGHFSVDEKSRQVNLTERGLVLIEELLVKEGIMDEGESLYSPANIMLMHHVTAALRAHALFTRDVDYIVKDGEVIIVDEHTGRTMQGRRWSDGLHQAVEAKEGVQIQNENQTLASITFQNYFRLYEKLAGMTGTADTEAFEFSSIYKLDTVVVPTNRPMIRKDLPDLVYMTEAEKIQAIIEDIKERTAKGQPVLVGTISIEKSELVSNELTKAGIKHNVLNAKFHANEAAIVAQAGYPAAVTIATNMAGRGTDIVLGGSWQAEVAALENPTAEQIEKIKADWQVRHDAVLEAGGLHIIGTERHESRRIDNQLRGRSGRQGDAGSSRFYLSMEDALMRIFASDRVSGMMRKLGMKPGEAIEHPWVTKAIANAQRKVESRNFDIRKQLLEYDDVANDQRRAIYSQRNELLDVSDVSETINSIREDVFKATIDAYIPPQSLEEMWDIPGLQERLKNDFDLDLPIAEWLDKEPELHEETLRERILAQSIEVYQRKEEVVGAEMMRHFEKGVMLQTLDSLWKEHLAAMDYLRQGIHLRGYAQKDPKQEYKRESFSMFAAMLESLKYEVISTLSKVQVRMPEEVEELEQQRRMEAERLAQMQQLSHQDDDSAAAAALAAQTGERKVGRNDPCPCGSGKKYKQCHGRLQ

| SMILES | Percent Effect [1] [%] | Percent Effect [2] [%] | Percent Effect [3] [%] | Percent Effect [4] [%] | Percent Effect [5] [%] | Percent Effect [6] [%] | Percent Effect [7] [%] | Percent Effect [8] [%] | Percent Effect [9] [%] | Percent Effect [10] [%] | Percent Effect [11] [%] |
| --- | --- | --- | --- | --- | --- | --- | --- | --- | --- | --- | --- |
| O=C(Cc1ccsc1)N1CCC(n2nc(-c3ccco3)ccc2=O)CC1 | -7.59 | 6.76 | 16.2 | 33.6 | -2.17 | -4.41 | 13.9 | -0.185 | 9.68 | 6.49 | -13.4 |
| CC(C)CN1C(=O)c2ccc(C(=O)NCCc3c[nH]cn3)cc2C1=O | -1.59 | -1.33 | 14.6 | 3.62 | -7.07 | -9.68 | 8.87 | -4.06 | 5.29 | 5.13 | -5.85 |
| Cc1ccc2c(c1)c(CNC(=O)C1CC(=O)N(C3CCCC3)C1)nn2C (centres undefined) | 1.21 | 0 | 4.01 | 6.8 | -7.34 | -1.43 | 21 | 10 | 3.7 | 0 | -5.94 |
| CSCCCN1CC[C@@H](NC(=O)c2cnccn2)[C@H](O)C1 | -3.48 | 5.41 | -0.599 | 6.12 | 3.09 | -1.43 | 11.6 | 5.1 | 8.99 | 19.5 | 1.39 |
| Cc1nc(C)n(CC2CCCN2CCCOc2ccc(F)cc2)n1 (centres undefined) | -4.9 | -15.2 | -12.2 | -1.58 | 7.84 | 0 | 8.93 | 7.36 | 8.37 | 13.9 | -6.25 |
| CCn1cnnc1C1CCN(C(=O)c2cccc3c2ccn3C)CC1 | -5.72 | 18.2 | -2.51 | 0.647 | 3.37 | -4.63 | 7.43 | -1.75 | 7.77 | 24.4 | -13.2 |
| COCC(=O)N1CC[C@@H]2O[C@@H](COCc3csc(C)n3)CC[C@@H]21 | -2.35 | 13.5 | 4.29 | -14.3 | -2.25 | 7.96 | 26.9 | -1.3 | 8.65 | 12.8 | -4.47 |
| Cc1ccccc1C1(C(=O)NCCN2CCCC2)CCOCC1 | -0.0334 | 10.8 | -6.54 | -0.683 | -0.283 | -8.42 | 16.2 | 20.7 | 9.36 | 18.5 | -8.78 |
| Cn1cc(CCNC(=O)NCc2nnc3n2CCC3)cn1 | -2.08 | 15.2 | -4.15 | 10.9 | -1.6 | 2.28 | -0.573 | 4.78 | 1.48 | 16.5 | -6.44 |
